Source: the supplement of paper PMC6555819

Legend:
Assay in all cases: PBM binding z-score (relative to random genomic background probes); higher = stronger binding; sequences stand for … in GC…GCGATTGACAGCGTAGAATGAAGG
[1] = system: RARb homodimer (NR concentration 270 nM)
Outline: (§1)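 Binding z-scores take random background probes as their reference. They come from custom Agilent 4×180K protein-binding microarrays incubated 1 h with ligand-free nuclear receptor dimers, with antibodies against each partner (one per run) detecting binding. Scanned fluorescence was regression-normalized.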

[2] = system: RARg:RXRa (NR concentration 270 nM, RXRa partner concentration 90 nM)
Outline: as §1

[3] = system: RARg homodimer (NR concentration 270 nM)
Outline: as §1

[4] = system: RXRa DBDmut IVT, anti-RXR (DBD mutation: RXRa K156A/R161A, NR concentration 90 nM)
Outline: as §1

[5] = system: RXRa homodimer (NR concentration 180 nM)
Outline: as §1

[6] = system: THRa:RXRa (NR concentration 90 nM, RXRa partner concentration 90 nM)
Outline: as §1

[7] = system: THRa homodimer (NR concentration 90 nM)
Outline: as §1

[8] = system: VDR homodimer (NR concentration 270 nM)
Outline: as §1

For CCTACTGGGCCAAGGTAATTGATCAGTCAAAGCA, which PBM binding z-score [1] is on record?
Its PBM binding z-score is 0.0571.

What about the PBM binding z-score [2] of the same sequence?
Its PBM binding z-score is -0.354.

And the PBM binding z-score [3]?
Its PBM binding z-score is -0.0827.

What about the PBM binding z-score [4] of the same sequence?
Its PBM binding z-score is -0.902.

What about the PBM binding z-score [5] of the same sequence?
Its PBM binding z-score is -0.382.

What about the PBM binding z-score [6] of the same sequence?
Its PBM binding z-score is 0.383.

And the PBM binding z-score [7]?
Its PBM binding z-score is -0.112.

What about the PBM binding z-score [8] of the same sequence?
Its PBM binding z-score is -0.51.

How did the PBM binding z-score [1] turn out when ATCTCTAGGTAAAAGTTCAGTTAATCCCGAGGAT was run?
Its PBM binding z-score is 2.52.

And the PBM binding z-score [2]?
Its PBM binding z-score is 2.1.

What about the PBM binding z-score [3] of the same sequence?
The PBM binding z-score was 2.04.

What about the PBM binding z-score [4] of the same sequence?
The PBM binding z-score was 0.885.

What about the PBM binding z-score [5] of the same sequence?
The PBM binding z-score was 1.63.

And the PBM binding z-score [6]?
Its PBM binding z-score is 1.61.

And the PBM binding z-score [7]?
The PBM binding z-score was 0.805.

And the PBM binding z-score [8]?
Its PBM binding z-score is 2.12.

Which results are given for TAGCCTAGGTCAGATAGGGCCAGTATACGCTATA?
PBM binding z-score [1]: 1.93; PBM binding z-score [2]: 2.8; PBM binding z-score [3]: 3.74; PBM binding z-score [4]: -0.288; PBM binding z-score [5]: 1.41; PBM binding z-score [6]: 4.03; PBM binding z-score [7]: 0.0301; PBM binding z-score [8]: -0.0363

Which PBM binding z-score [1] does the source give for CCTTACGGGTTAAGGTTATAGCACGGGTGGTACG here?
Its PBM binding z-score is 1.42.

And the PBM binding z-score [2]?
The PBM binding z-score was 1.43.

And the PBM binding z-score [3]?
The PBM binding z-score was 0.999.

And the PBM binding z-score [4]?
Its PBM binding z-score is -0.691.

And the PBM binding z-score [5]?
Its PBM binding z-score is 2.18.

What about the PBM binding z-score [6] of the same sequence?
Its PBM binding z-score is 2.64.

What about the PBM binding z-score [7] of the same sequence?
Its PBM binding z-score is 1.75.

And the PBM binding z-score [8]?
The PBM binding z-score was 0.766.

For AGAATGAGGTTACCACAGATCAGGGAAACGCTTG, which PBM binding z-score [1] is on record?
Its PBM binding z-score is 0.855.

What about the PBM binding z-score [2] of the same sequence?
The PBM binding z-score was 2.

And the PBM binding z-score [3]?
Its PBM binding z-score is 1.62.

What about the PBM binding z-score [4] of the same sequence?
Its PBM binding z-score is 1.24.

What about the PBM binding z-score [5] of the same sequence?
The PBM binding z-score was 2.61.

And the PBM binding z-score [6]?
Its PBM binding z-score is 2.93.

And the PBM binding z-score [7]?
Its PBM binding z-score is 0.878.

And the PBM binding z-score [8]?
The PBM binding z-score was 0.395.

ATATGTAGGTGACATCCGGGTCATTCAGGCTATG was tested. Which PBM binding z-score [1] did it give?
The PBM binding z-score was 2.79.

And the PBM binding z-score [2]?
The PBM binding z-score was 3.31.

And the PBM binding z-score [3]?
The PBM binding z-score was 1.95.

What about the PBM binding z-score [4] of the same sequence?
The PBM binding z-score was 0.715.

And the PBM binding z-score [5]?
The PBM binding z-score was 3.03.

What about the PBM binding z-score [6] of the same sequence?
Its PBM binding z-score is 3.53.

What about the PBM binding z-score [7] of the same sequence?
The PBM binding z-score was 2.11.

And the PBM binding z-score [8]?
Its PBM binding z-score is 2.66.

How did the PBM binding z-score [1] turn out when CCGAGTAGGTTATGGGGTATTCAGGCAACGGTGA was run?
The PBM binding z-score was 0.841.

And the PBM binding z-score [2]?
The PBM binding z-score was 0.46.

And the PBM binding z-score [3]?
The PBM binding z-score was 0.562.

What about the PBM binding z-score [4] of the same sequence?
Its PBM binding z-score is 0.0146.

And the PBM binding z-score [5]?
The PBM binding z-score was 0.873.

And the PBM binding z-score [6]?
Its PBM binding z-score is 0.963.

And the PBM binding z-score [7]?
Its PBM binding z-score is 1.05.

What about the PBM binding z-score [8] of the same sequence?
The PBM binding z-score was 0.274.

Which results are given for TCTTGTAGATCAGCAGGTTAAGATAGCTGGCCAA?
PBM binding z-score [1]: -0.0544; PBM binding z-score [2]: -0.0434; PBM binding z-score [3]: -0.135; PBM binding z-score [4]: 0.631; PBM binding z-score [5]: 0.48; PBM binding z-score [6]: 0.172; PBM binding z-score [7]: -0.238; PBM binding z-score [8]: -0.295

CTCGAAAGGTCGGTTGAGGTGGGTATACGGATAA was tested. Which PBM binding z-score [1] did it give?
Its PBM binding z-score is 1.83.

And the PBM binding z-score [2]?
The PBM binding z-score was 2.28.

What about the PBM binding z-score [3] of the same sequence?
Its PBM binding z-score is 2.25.

What about the PBM binding z-score [4] of the same sequence?
Its PBM binding z-score is 0.695.

What about the PBM binding z-score [5] of the same sequence?
The PBM binding z-score was 1.86.

What about the PBM binding z-score [6] of the same sequence?
The PBM binding z-score was 4.1.

And the PBM binding z-score [7]?
Its PBM binding z-score is 0.422.

And the PBM binding z-score [8]?
Its PBM binding z-score is 1.06.

For GGAACGAGGGCATTCGAGTTGCTAGCATGGCGAT, which PBM binding z-score [1] is on record?
The PBM binding z-score was 0.541.

What about the PBM binding z-score [2] of the same sequence?
Its PBM binding z-score is 0.857.

What about the PBM binding z-score [3] of the same sequence?
The PBM binding z-score was 1.12.

And the PBM binding z-score [4]?
Its PBM binding z-score is 2.88.

And the PBM binding z-score [5]?
Its PBM binding z-score is 0.425.

What about the PBM binding z-score [6] of the same sequence?
The PBM binding z-score was 2.25.

What about the PBM binding z-score [7] of the same sequence?
Its PBM binding z-score is -0.87.

What about the PBM binding z-score [8] of the same sequence?
Its PBM binding z-score is 2.87.

How did the PBM binding z-score [1] turn out when TCGAGTAGGTTACCAATGGGACATTCAGCTTTCT was run?
Its PBM binding z-score is -0.0362.

What about the PBM binding z-score [2] of the same sequence?
The PBM binding z-score was 0.634.

And the PBM binding z-score [3]?
Its PBM binding z-score is 0.55.

And the PBM binding z-score [4]?
The PBM binding z-score was 0.448.

And the PBM binding z-score [5]?
The PBM binding z-score was 0.451.

And the PBM binding z-score [6]?
The PBM binding z-score was 0.207.

And the PBM binding z-score [7]?
Its PBM binding z-score is -0.766.

What about the PBM binding z-score [8] of the same sequence?
The PBM binding z-score was -0.643.

Which PBM binding z-score [1] does the source give for TCTAGTTGGTCAAAGGTCACCCACTCGAAATGCG here?
Its PBM binding z-score is 5.15.

And the PBM binding z-score [2]?
Its PBM binding z-score is 7.19.

What about the PBM binding z-score [3] of the same sequence?
Its PBM binding z-score is 6.47.

And the PBM binding z-score [4]?
The PBM binding z-score was 1.86.

And the PBM binding z-score [5]?
The PBM binding z-score was 8.17.

And the PBM binding z-score [6]?
Its PBM binding z-score is 3.7.

And the PBM binding z-score [7]?
Its PBM binding z-score is 1.8.

What about the PBM binding z-score [8] of the same sequence?
Its PBM binding z-score is 2.58.

Which PBM binding z-score [1] does the source give for GGAACGATGGCAAAGTTGATAGCATCTGTCGACG here?
The PBM binding z-score was -0.537.

And the PBM binding z-score [2]?
The PBM binding z-score was -0.206.

What about the PBM binding z-score [3] of the same sequence?
Its PBM binding z-score is 0.0205.

What about the PBM binding z-score [4] of the same sequence?
The PBM binding z-score was -0.199.

And the PBM binding z-score [5]?
The PBM binding z-score was -0.104.

And the PBM binding z-score [6]?
Its PBM binding z-score is -0.533.

What about the PBM binding z-score [7] of the same sequence?
Its PBM binding z-score is -1.03.

What about the PBM binding z-score [8] of the same sequence?
Its PBM binding z-score is -0.827.

What does the source list for TCTCGGAGGACACGAAGGTGAGAGCTTTCCAGAG?
PBM binding z-score [1]: 1.24; PBM binding z-score [2]: 0.731; PBM binding z-score [3]: 1.55; PBM binding z-score [4]: 0.225; PBM binding z-score [5]: 0.152; PBM binding z-score [6]: 1.48; PBM binding z-score [7]: 0.357; PBM binding z-score [8]: -0.501
